About 7,900 targets were measured; listed, in parts, are those with a hit and a random draw of the rest. About 0.6% of all pairs of compound and target were hits. A number with no mark means an inactive call.
Columns and labels:
Experiment in all cases: log2 fold change, soluble protein after heating vs DMSO (PISA); higher = thermal stabilisation; K562 cells, 10 uM, 30 min; active = over 0.2 and 3.5 SD of the protein, either way, in both replicates (recomputed)
[1] = compound: C#Cc1cccc(Nc2ncnc3cc(OCCOC)c(OCCOC)cc23)c1 [erlotinib]
In short: (§1)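 Soluble protein was quantified by TMTpro 16plex LC-MS/MS after channel sums were equalised. It was obtained as the supernatant after 21,000xg for 90 min from pooled aliquots of K562 cells (2×10^6 cells/mL, 10 μM compound, 30 min) heated for 3 min across 48°C-58°C and extracted in PBS with 0.5% NP-40 at 4°C. Thermal stability values are relative to control samples and come from duplicates. They are given as log2 fold changes.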

[2] = compound: C/C(=N\NC(=O)C1=CC(=CC=C1)S(=O)(=O)N2CCOCC2)/C3=C(C=CC(=C3)Cl)O
In short: as §1

[3] = compound: C1=CC(=C(C=C1Cl)C2=NC3=NC=CN=C3C(=N2)NC4=CC=NC=C4)F
In short: as §1

[4] = compound: C1=CC(=CC=C1C2=NC3=C(N2)C=C(C=C3)C(=O)N)OC4=CC=C(C=C4)Cl
In short: as §1

[5] = compound: C1=CC2=C(C=CC(=C2)/C=C\3/C(=O)NC(=NCC4=CC=CS4)S3)N=C1
In short: as §1

[6] = compound: C1=CC2=NC=CN=C2C=C1/C=C/3\C(=O)NC(=O)S3
In short: as §1

[7] = compound: C1=CC=C(C=C1)C2=NC(=C(N2)C3=CC=NC=C3)C4=CC(=C(C=C4)Cl)O
In short: as §1

[8] = compound: C1=CC=C2C(=C1)C3=NNC4=CC=CC(=C43)C2=O
In short: as §1

[9] = compound: C1CCN(C1)C(=O)NC2=CC=CC(=C2)NC3=NC=C(C(=N3)NCCC4=CN=CN4)Br
In short: as §1

[10] = compound: C1CN(CCC1(CC2=CC=C(C=C2)Cl)N)C3=NC=NC4=C3C=CN4
In short: as §1

[11] = compound: C=CC(=O)N1CCC[C@@H](n2nc(-c3ccc(Oc4ccccc4)cc3)c3c(N)ncnc32)C1 [ibrutinib]
In short: as §1

[12] = compound: CC(=O)c1cnc2ccc(-c3cc(Cl)c(O)c(Cl)c3)nc2c1N[C@H]1CC[C@H](CN(C)C)CC1
In short: as §1

[13] = compound: CC(C)(C)Cn1c(N)nc2ccc(-c3[nH]c(C(C)(C)C)nc3-c3ccc(F)cc3)nc21 [ralimetinib]
In short: as §1

[14] = compound: CC(C)(O)CC(=O)NCCn1ccc2ncnc(Nc3ccc(Oc4cccc(C(F)(F)F)c4)c(Cl)c3)c21
In short: as §1

[15] = compound: CC(C)C1=C2N=C(C=C(N2N=C1)NCC3=CC=CC=C3)NCCCCCCN
In short: as §1

[16] = compound: CC(C)C[C@@H](C=O)NC(=O)[C@H](CC(C)C)NC(=O)[C@H](CC(C)C)NC(=O)OCc1ccccc1
In short: as §1

[17] = compound: CC1=C(C(CC(=O)N1)C2=CC=C(C=C2)C(F)(F)F)C(=O)NC3=C(C=C4C(=C3)C=NN4)F
In short: as §1

[18] = compound: CC1=C(C2=C(C=C1)C(=O)C3=CC=CC=C3N2CCCN)C
In short: as §1

[19] = compound: C1COCCN1CCN2C3=CC=CC=C3N=C2NC(=O)C4=CC(=CC=C4)[N+](=O)[O-] [IRAK-1-4 Inhibitor I]
In short: as §1

[20] = compound: CC(C)N(C[C@H]1O[C@@H](n2cnc3c(N)ncnc32)[C@H](O)[C@@H]1O)[C@H]1C[C@@H](CCc2nc3cc(C(C)(C)C)ccc3[nH]2)C1 [pinometostat]
In short: as §1

Chain of UniProt P05543 (P05543 whole entry, looked up): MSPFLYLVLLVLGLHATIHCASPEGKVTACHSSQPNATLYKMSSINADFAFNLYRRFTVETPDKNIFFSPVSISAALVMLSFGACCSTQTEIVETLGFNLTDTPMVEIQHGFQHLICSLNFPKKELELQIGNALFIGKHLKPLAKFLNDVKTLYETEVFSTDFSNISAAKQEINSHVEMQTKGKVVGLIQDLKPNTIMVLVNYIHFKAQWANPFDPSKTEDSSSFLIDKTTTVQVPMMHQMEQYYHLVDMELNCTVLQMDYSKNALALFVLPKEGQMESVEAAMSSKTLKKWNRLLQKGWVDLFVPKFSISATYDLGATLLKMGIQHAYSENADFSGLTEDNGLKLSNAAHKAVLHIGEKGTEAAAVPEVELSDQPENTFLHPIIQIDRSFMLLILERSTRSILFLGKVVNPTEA
Chain of UniProt Q86UA6 (Q86UA6 whole entry, looked up): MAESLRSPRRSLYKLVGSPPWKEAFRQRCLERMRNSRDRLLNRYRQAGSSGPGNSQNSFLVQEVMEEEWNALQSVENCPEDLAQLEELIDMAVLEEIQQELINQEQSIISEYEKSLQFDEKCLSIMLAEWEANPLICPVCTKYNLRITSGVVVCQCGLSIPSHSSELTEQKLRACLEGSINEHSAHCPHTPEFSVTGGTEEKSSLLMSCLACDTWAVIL
Chain of UniProt Q13796 (Q13796 whole entry, looked up): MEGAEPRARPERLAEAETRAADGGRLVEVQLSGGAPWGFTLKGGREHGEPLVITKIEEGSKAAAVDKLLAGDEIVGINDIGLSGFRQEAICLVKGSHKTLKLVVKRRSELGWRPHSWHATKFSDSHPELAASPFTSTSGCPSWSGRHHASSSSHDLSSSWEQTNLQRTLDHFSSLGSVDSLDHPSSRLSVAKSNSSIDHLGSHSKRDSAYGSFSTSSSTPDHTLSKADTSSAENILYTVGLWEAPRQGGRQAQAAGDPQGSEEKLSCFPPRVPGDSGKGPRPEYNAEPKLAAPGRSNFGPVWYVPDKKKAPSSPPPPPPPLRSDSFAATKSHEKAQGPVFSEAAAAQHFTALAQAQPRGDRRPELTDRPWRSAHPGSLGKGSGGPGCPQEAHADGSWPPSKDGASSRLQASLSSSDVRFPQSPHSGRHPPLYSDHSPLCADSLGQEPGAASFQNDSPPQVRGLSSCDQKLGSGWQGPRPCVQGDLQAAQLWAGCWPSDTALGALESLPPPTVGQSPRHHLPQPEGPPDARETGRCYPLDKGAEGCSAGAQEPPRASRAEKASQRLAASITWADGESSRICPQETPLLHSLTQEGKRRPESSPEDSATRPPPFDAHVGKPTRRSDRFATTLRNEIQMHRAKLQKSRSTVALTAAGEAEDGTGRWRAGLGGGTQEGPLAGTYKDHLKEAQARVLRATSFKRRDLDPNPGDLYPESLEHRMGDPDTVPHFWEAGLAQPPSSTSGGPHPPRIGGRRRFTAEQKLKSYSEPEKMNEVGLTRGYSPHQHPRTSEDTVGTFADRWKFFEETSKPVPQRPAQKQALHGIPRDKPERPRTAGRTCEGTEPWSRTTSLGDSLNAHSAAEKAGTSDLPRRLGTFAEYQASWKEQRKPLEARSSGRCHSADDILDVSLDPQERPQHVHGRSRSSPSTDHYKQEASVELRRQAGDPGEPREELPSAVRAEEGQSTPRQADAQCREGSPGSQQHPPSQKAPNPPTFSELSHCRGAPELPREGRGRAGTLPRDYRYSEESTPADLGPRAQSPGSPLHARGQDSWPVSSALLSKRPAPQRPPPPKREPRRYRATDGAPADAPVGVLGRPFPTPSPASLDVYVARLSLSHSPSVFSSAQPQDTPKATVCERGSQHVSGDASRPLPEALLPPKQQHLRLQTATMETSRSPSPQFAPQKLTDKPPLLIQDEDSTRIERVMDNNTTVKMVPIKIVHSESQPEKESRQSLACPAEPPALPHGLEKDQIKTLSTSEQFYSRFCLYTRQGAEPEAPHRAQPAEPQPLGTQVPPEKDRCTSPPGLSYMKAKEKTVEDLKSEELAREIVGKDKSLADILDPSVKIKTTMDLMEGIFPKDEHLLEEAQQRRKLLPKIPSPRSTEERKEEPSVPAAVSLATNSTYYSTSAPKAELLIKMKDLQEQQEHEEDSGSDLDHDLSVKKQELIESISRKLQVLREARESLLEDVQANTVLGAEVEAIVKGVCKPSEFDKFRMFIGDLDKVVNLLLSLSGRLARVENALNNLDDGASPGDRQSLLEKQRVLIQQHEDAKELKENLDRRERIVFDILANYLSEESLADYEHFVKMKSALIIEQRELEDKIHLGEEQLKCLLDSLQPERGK
Chain of UniProt Q8WZA2 (Q8WZA2 whole entry, looked up): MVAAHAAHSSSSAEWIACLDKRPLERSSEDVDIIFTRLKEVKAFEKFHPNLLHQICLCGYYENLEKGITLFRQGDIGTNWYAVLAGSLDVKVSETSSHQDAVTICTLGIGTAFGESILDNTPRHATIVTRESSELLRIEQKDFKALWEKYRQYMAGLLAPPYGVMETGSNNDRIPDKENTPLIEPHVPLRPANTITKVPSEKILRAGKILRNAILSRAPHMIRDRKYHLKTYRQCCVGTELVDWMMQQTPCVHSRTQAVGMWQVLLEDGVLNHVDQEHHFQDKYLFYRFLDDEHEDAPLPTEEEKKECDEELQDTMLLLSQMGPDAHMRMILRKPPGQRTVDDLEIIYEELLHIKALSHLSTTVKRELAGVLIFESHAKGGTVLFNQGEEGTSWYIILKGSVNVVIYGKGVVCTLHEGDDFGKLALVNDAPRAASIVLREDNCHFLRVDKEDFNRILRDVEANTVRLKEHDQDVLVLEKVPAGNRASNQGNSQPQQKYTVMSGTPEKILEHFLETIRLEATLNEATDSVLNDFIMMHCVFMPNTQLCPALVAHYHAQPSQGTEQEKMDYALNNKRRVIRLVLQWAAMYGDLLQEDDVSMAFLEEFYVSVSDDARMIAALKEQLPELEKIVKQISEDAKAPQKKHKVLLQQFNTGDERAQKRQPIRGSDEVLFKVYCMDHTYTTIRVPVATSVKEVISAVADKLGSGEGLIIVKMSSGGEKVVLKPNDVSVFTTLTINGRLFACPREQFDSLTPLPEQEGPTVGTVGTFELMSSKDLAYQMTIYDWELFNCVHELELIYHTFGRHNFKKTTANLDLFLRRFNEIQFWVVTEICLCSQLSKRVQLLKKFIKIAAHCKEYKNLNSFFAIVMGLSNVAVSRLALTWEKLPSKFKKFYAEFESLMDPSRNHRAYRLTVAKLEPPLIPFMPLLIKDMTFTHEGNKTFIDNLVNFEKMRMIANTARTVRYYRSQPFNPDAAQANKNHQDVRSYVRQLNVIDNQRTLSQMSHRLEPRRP
Chain of UniProt O00767 (O00767 whole entry, looked up): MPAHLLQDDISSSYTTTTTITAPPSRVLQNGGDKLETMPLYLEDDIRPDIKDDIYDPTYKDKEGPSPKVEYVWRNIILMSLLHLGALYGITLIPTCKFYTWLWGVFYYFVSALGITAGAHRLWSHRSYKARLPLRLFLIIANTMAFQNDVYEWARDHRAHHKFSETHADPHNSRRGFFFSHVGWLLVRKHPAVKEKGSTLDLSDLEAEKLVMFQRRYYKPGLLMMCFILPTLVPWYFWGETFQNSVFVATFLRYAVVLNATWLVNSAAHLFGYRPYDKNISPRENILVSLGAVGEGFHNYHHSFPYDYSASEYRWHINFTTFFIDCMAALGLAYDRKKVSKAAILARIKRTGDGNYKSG
Chain of UniProt Q99496 (Q99496 whole entry, looked up): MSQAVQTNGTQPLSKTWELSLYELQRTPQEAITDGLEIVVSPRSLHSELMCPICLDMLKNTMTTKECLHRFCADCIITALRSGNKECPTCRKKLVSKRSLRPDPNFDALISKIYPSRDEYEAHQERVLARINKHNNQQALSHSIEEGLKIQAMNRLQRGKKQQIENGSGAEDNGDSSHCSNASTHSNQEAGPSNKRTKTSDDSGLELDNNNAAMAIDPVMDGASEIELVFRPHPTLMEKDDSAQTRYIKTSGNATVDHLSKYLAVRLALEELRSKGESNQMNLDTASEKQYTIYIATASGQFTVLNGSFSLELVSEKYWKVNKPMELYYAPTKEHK
Chain of UniProt O43819 (O43819 whole entry, looked up): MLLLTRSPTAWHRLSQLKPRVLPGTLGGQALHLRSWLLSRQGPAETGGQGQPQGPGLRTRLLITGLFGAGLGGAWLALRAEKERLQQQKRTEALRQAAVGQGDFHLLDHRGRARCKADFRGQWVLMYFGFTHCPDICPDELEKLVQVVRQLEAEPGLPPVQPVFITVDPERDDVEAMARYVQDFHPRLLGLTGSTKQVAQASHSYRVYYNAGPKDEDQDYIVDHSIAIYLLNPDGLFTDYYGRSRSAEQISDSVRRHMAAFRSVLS

| Target | log2 fold change [1] | log2 fold change [2] | log2 fold change [3] | log2 fold change [4] | log2 fold change [5] | log2 fold change [6] | log2 fold change [7] | log2 fold change [8] | log2 fold change [9] | log2 fold change [10] | log2 fold change [11] | log2 fold change [12] | log2 fold change [13] | log2 fold change [14] | log2 fold change [15] | log2 fold change [16] | log2 fold change [17] | log2 fold change [18] | log2 fold change [19] | log2 fold change [20] |
| --- | --- | --- | --- | --- | --- | --- | --- | --- | --- | --- | --- | --- | --- | --- | --- | --- | --- | --- | --- | --- |
| RAP2C (UniProt Q9Y3L5) | 0.021 | 0.119 | 0.205 | 0.01 | -0.097 | 0.026 | 0.026 | 0.167 | -0.008 | 0.034 | 0.016 | -0.032 | 0.021 | -0.107 | 0.148 | 0.048 | -0.104 | 0.11 |  |  |
| SCO2 (UniProt O43819) | 0.092 | 0.012 | 0.055 | 0.048 | 0.243 | -0.054 | 0.017 | 0.163 | -0.042 | 0.101 | 0.014 | -0.06 | 0.142 | -0.154 | -0.071 | 0.024 |  | 0.07 | 0.02 | 0.054 |
| RBM8A (UniProt Q9Y5S9) | -0.021 | -0.014 | 0.012 | -0.008 | -0.076 | 0.024 | -0.069 | -0.035 | 0.025 | 0.003 | -0.017 | 0.127 | -0.015 | -0.002 | 0.128 | 0.024 | -0.029 | 0.027 | -0.027 | -0.015 |
| RNPEP (UniProt Q9H4A4) | 0.053 | 0.053 | 0.053 | 0.007 | 0.009 | 0.019 | 0.036 | -0.008 | -0.004 | -0.016 | -0.018 | 0.02 | 0.011 | -0.055 | -0.182 | -0.021 | 0.004 | 0.137 | -0.004 | 0.018 |
| SLC12A9 (UniProt Q9BXP2) | 0.023 | 0.03 | 0.039 | -0.013 | -0.04 | 0.021 | 0.016 | -0.015 | -0.019 | -0.012 | -0.001 | 0.016 | -0.106 | -0.012 | -0.165 | 0.033 | 0.028 | 0.056 | 0.112 | -0.018 |
| RNF2 (UniProt Q99496) | -0.014 | 0.116 | -0.013 | -0.231 | -0.057 | -0.004 |  | -0.053 | -0.103 | -0.006 | 0.086 | 0.001 |  | -0.065 | 0.091 |  | 0.04 | -0.058 | -0.024 | 0.066 |
| RBM27 (UniProt Q9P2N5) | 0.034 | 0.079 | 0.003 | 0.022 | -0.039 | -0.01 | -0.067 | 0.022 | -0.061 | -0.128 | 0.023 | -0.338 (active) | -0.045 | -0.063 | -0.479 (active) | 0.042 | 0.088 | 0.05 | -0.123 | 0.028 |
| SHROOM2 (UniProt Q13796) | 0.266 | -1.03 (active) | 0.095 | -0.361 | 0.069 | -0.021 |  | 0.013 | -0.027 | 0.303 | 0.065 | 0.137 |  | 0.009 | 0.155 |  | -0.015 | 0.072 | 0.236 | -0.182 |
| SLC1A3 (UniProt P43003) | 0.025 | 0.017 | 0.194 | 0.053 | -0.169 | 0.001 | 0.007 | 0.012 | 0.05 | 0.163 | 0.168 | 0.056 | 0.058 | 0.007 | 0.238 | -0.064 | 0.018 | 0.029 |  |  |
| RANBP2 (UniProt P49792) | -0.107 | 0.007 | 0.062 | 0.081 | 0.082 | 0.003 | -0.007 | -0.028 | 0.005 | 0 | 0.035 | 0.081 | 0.022 | -0.043 | -0.136 | 0.024 | 0.169 | 0.076 | 0.024 | -0.017 |
| RABGAP1L isoform 5 (UniProt Q5R372) | 0.114 | 0.043 | -0.076 | 0.089 | -0.007 | 0.045 |  | -0.097 | 0.023 | 0.016 | -0.031 | -0.025 |  | -0.057 | -0.125 |  | -0.297 | -0.271 | 0.04 | -0.17 |
| SERPINA7 (UniProt P05543) | -0.118 | -0.1 | -0.024 | 0.091 | 0.15 | -0.111 | -0.004 | -0.072 | 0.164 | 0.272 | 0.229 | 0.227 | -0.062 | 0.314 | 0.066 | 0.043 | 0.077 | -0.245 | 0.095 | 0 |
| ROMO1 (UniProt P60602) | 0.016 | -0.092 | 0.045 | -0.01 | -0.009 | 0.018 | 0.008 | 0.003 | 0.039 | 0.001 | 0.069 | -0.044 | -0.024 | 0.052 | -0.051 | -0.083 | 0.039 | -0.077 |  |  |
| SCD (UniProt O00767) | 0.022 | -0.256 | 0.143 | -0.008 | 0.024 | 0.04 | -0.059 | -0.006 | 0.126 | 0.023 | -0.023 | 0.008 | -0.148 | -0.046 | -0.222 | 0.101 | 0.024 | -0.027 | 0.048 | 0 |
| SAFB2 (UniProt K7EQU4) |  |  | -0.172 |  |  | -0.277 |  |  |  |  | 0.131 |  |  | -0.042 |  |  | -0.31 |  | -0.129 | -0.051 |
| RAPGEF4 (UniProt Q8WZA2) | 0.271 | -0.636 (active) | 0.057 | 0.053 | 0.19 | 0.029 |  | -0.014 | -0.038 | 0.18 | -0.025 | -0.022 |  | 0.065 | 0.089 |  |  | 0.109 | -0.184 | -0.096 |
| RPAIN isoform 8 (UniProt Q86UA6) |  | 0.205 | 0.085 |  | -0.03 | 0.048 | 0.083 | 0.009 | -0.035 | -0.002 | 0.034 | -0.124 | -0.048 | 0.048 |  | -0.221 |  | -0.168 | -0.022 | 0.011 |

From the supplement of paper PMC10849652
